Measured values as given in the supplement of paper PMC4466140.

Legend:
Assay in all cases: SPOT peptide array binding signal intensity (averaged, normalized) (arbitrary units (background-subtracted, floor 0; scale differs between SH3 domains)); higher = stronger binding of the SH3 domain to the peptide
AgAbp1 = biological target: AgAbp1
Summary of the method: (§1)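 Cellulose membranes carried synthetic 15-mer peptides with cysteines swapped for serines. These were incubated overnight at 4°C with 10 μg/ml of GST-fused SH3 domains from four yeast species in TBS-based blocking buffer. Binding signal, detected with anti-GST antibody and quantified in Genespotter, is the normalized, background-subtracted spot intensity averaged over replicates, in arbitrary units specific to each domain.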

AgBbc1 = biological target: AgBbc1
Summary of the method: as §1

AgBem1-D1 = biological target: AgBem1-D1
Summary of the method: as §1

AgBzz1-D1 = biological target: AgBzz1-D1
Summary of the method: as §1

AgBzz1-D2 = biological target: AgBzz1-D2
Summary of the method: as §1

AgCyk3 = biological target: AgCyk3
Summary of the method: as §1

AgFus1 = biological target: AgFus1
Summary of the method: as §1

AgHof1 = biological target: AgHof1
Summary of the method: as §1

AgHse1 = biological target: AgHse1
Summary of the method: as §1

AgLsb1 = biological target: AgLsb1
Summary of the method: as §1

AgLsb4 = biological target: AgLsb4
Summary of the method: as §1

AgMyo5 = biological target: AgMyo5
Summary of the method: as §1

AgNbp2 = biological target: AgNbp2
Summary of the method: as §1

AgRvs167 = biological target: AgRvs167
Summary of the method: as §1

AgSho1 = biological target: AgSho1
Summary of the method: as §1

AgSla1-D1-D2 = biological target: AgSla1-D1-D2
Summary of the method: as §1

AgSla1-D3 = biological target: AgSla1-D3
Summary of the method: as §1

CaAbp1-D1 = biological target: CaAbp1-D1
Summary of the method: as §1

CaAbp1-D2 = biological target: CaAbp1-D2
Summary of the method: as §1

CaBbc1 = biological target: CaBbc1
Summary of the method: as §1

CaBem1-D1 = biological target: CaBem1-D1
Summary of the method: as §1

CaBzz1-D1 = biological target: CaBzz1-D1
Summary of the method: as §1

CaBzz1-D2 = biological target: CaBzz1-D2
Summary of the method: as §1

CaCyk3 = biological target: CaCyk3
Summary of the method: as §1

CaFus1 = biological target: CaFus1
Summary of the method: as §1

CaHof1 = biological target: CaHof1
Summary of the method: as §1

CaHse1 = biological target: CaHse1
Summary of the method: as §1

CaLsb1 = biological target: CaLsb1
Summary of the method: as §1

CaLsb4 = biological target: CaLsb4
Summary of the method: as §1

CaMyo5 = biological target: CaMyo5
Summary of the method: as §1

CaNbp2 = biological target: CaNbp2
Summary of the method: as §1

CaRvs167 = biological target: CaRvs167
Summary of the method: as §1

CaRvs167-3 = biological target: CaRvs167-3
Summary of the method: as §1

CaSho1 = biological target: CaSho1
Summary of the method: as §1

CaSla1-D1-D2 = biological target: CaSla1-D1-D2
Summary of the method: as §1

CaSla1-D3 = biological target: CaSla1-D3
Summary of the method: as §1

ScAbp1 = biological target: ScAbp1
Summary of the method: as §1

ScBbc1 = biological target: ScBbc1
Summary of the method: as §1

ScBem1-D1 = biological target: ScBem1-D1
Summary of the method: as §1

ScBzz1-D1 = biological target: ScBzz1-D1
Summary of the method: as §1

ScBzz1-D2 = biological target: ScBzz1-D2
Summary of the method: as §1

ScCyk3 = biological target: ScCyk3
Summary of the method: as §1

ScFus1 = biological target: ScFus1
Summary of the method: as §1

ScHof1 = biological target: ScHof1
Summary of the method: as §1

ScHse1 = biological target: ScHse1
Summary of the method: as §1

ScLsb1 = biological target: ScLsb1
Summary of the method: as §1

ScLsb2 = biological target: ScLsb2
Summary of the method: as §1

ScLsb3 = biological target: ScLsb3
Summary of the method: as §1

ScLsb4 = biological target: ScLsb4
Summary of the method: as §1

ScMyo3 = biological target: ScMyo3
Summary of the method: as §1

ScMyo5 = biological target: ScMyo5
Summary of the method: as §1

ScNbp2 = biological target: ScNbp2
Summary of the method: as §1

ScPex13 = biological target: ScPex13
Summary of the method: as §1

ScRvs167 = biological target: ScRvs167
Summary of the method: as §1

ScSho1 = biological target: ScSho1
Summary of the method: as §1

ScSla1-D1-D2 = biological target: ScSla1-D1-D2
Summary of the method: as §1

ScSla1-D3 = biological target: ScSla1-D3
Summary of the method: as §1

SpAbp1-D1 = biological target: SpAbp1-D1
Summary of the method: as §1

SpBbc1 = biological target: SpBbc1
Summary of the method: as §1

SpBzz1-D1 = biological target: SpBzz1-D1
Summary of the method: as §1

Q: With PSRRDSLSIPRAVDA as the binder, how does the “SPOT peptide array binding signal intensity” value (AgAbp1) read?
A: Its value is ≤ 0.

Q: And the “SPOT peptide array binding signal intensity” value (AgBbc1)?
A: The value was 41.5.

Q: And the “SPOT peptide array binding signal intensity” value (AgBem1-D1)?
A: Its value is 56.

Q: And the “SPOT peptide array binding signal intensity” value (AgBzz1-D1)?
A: Its value is 17.

Q: And the “SPOT peptide array binding signal intensity” value (AgBzz1-D2)?
A: The value was 30.

Q: And the “SPOT peptide array binding signal intensity” value (AgCyk3)?
A: Its value is ≤ 0.

Q: And the “SPOT peptide array binding signal intensity” value (AgFus1)?
A: Its value is 5.

Q: And the “SPOT peptide array binding signal intensity” value (AgHof1)?
A: Its value is 10.

Q: And the “SPOT peptide array binding signal intensity” value (AgHse1)?
A: The value was 14.5.

Q: What about the “SPOT peptide array binding signal intensity” value (AgLsb1) of the same binder?
A: Its value is 13.5.

Q: And the “SPOT peptide array binding signal intensity” value (AgLsb4)?
A: The value was 2.5.

Q: What about the “SPOT peptide array binding signal intensity” value (AgMyo5) of the same binder?
A: Its value is ≤ 0.

Q: What about the “SPOT peptide array binding signal intensity” value (AgNbp2) of the same binder?
A: Its value is 6.

Q: And the “SPOT peptide array binding signal intensity” value (AgRvs167)?
A: The value was 1.67.

Q: And the “SPOT peptide array binding signal intensity” value (AgSho1)?
A: Its value is ≤ 0.

Q: And the “SPOT peptide array binding signal intensity” value (AgSla1-D1-D2)?
A: The value was 0.5.

Q: And the “SPOT peptide array binding signal intensity” value (AgSla1-D3)?
A: The value was 0.5.

Q: And the “SPOT peptide array binding signal intensity” value (CaAbp1-D1)?
A: Its value is ≤ 0.

Q: And the “SPOT peptide array binding signal intensity” value (CaAbp1-D2)?
A: Its value is 25.

Q: And the “SPOT peptide array binding signal intensity” value (CaBbc1)?
A: Its value is 354.

Q: And the “SPOT peptide array binding signal intensity” value (CaBem1-D1)?
A: Its value is 4.

Q: And the “SPOT peptide array binding signal intensity” value (CaBzz1-D1)?
A: Its value is 123.

Q: What about the “SPOT peptide array binding signal intensity” value (CaBzz1-D2) of the same binder?
A: The value was 93.

Q: And the “SPOT peptide array binding signal intensity” value (CaCyk3)?
A: Its value is 3.

Q: What about the “SPOT peptide array binding signal intensity” value (CaFus1) of the same binder?
A: The value was 65.

Q: What about the “SPOT peptide array binding signal intensity” value (CaHof1) of the same binder?
A: Its value is 1.

Q: And the “SPOT peptide array binding signal intensity” value (CaHse1)?
A: The value was ≤ 0.

Q: And the “SPOT peptide array binding signal intensity” value (CaLsb1)?
A: The value was ≤ 0.

Q: What about the “SPOT peptide array binding signal intensity” value (CaLsb4) of the same binder?
A: Its value is ≤ 0.

Q: And the “SPOT peptide array binding signal intensity” value (CaMyo5)?
A: Its value is 1.5.

Q: And the “SPOT peptide array binding signal intensity” value (CaNbp2)?
A: The value was 28.5.

Q: What about the “SPOT peptide array binding signal intensity” value (CaRvs167) of the same binder?
A: The value was 0.5.

Q: What about the “SPOT peptide array binding signal intensity” value (CaRvs167-3) of the same binder?
A: Its value is 1.

Q: And the “SPOT peptide array binding signal intensity” value (CaSho1)?
A: The value was 8.

Q: What about the “SPOT peptide array binding signal intensity” value (CaSla1-D1-D2) of the same binder?
A: Its value is ≤ 0.

Q: What about the “SPOT peptide array binding signal intensity” value (CaSla1-D3) of the same binder?
A: The value was 1.25.

Q: And the “SPOT peptide array binding signal intensity” value (ScAbp1)?
A: The value was ≤ 0.

Q: What about the “SPOT peptide array binding signal intensity” value (ScBbc1) of the same binder?
A: The value was 8.5.

Q: And the “SPOT peptide array binding signal intensity” value (ScBem1-D1)?
A: The value was 57.

Q: And the “SPOT peptide array binding signal intensity” value (ScBzz1-D1)?
A: Its value is 22.

Q: What about the “SPOT peptide array binding signal intensity” value (ScBzz1-D2) of the same binder?
A: The value was 19.

Q: And the “SPOT peptide array binding signal intensity” value (ScCyk3)?
A: Its value is 2.

Q: What about the “SPOT peptide array binding signal intensity” value (ScFus1) of the same binder?
A: The value was ≤ 0.

Q: What about the “SPOT peptide array binding signal intensity” value (ScHof1) of the same binder?
A: The value was ≤ 0.

Q: What about the “SPOT peptide array binding signal intensity” value (ScHse1) of the same binder?
A: Its value is ≤ 0.

Q: And the “SPOT peptide array binding signal intensity” value (ScLsb1)?
A: The value was ≤ 0.

Q: What about the “SPOT peptide array binding signal intensity” value (ScLsb2) of the same binder?
A: Its value is 3.5.

Q: What about the “SPOT peptide array binding signal intensity” value (ScLsb3) of the same binder?
A: The value was 4.

Q: What about the “SPOT peptide array binding signal intensity” value (ScLsb4) of the same binder?
A: Its value is 11.5.

Q: And the “SPOT peptide array binding signal intensity” value (ScMyo3)?
A: The value was 0.5.

Q: And the “SPOT peptide array binding signal intensity” value (ScMyo5)?
A: The value was 4.5.

Q: And the “SPOT peptide array binding signal intensity” value (ScNbp2)?
A: The value was 1.

Q: What about the “SPOT peptide array binding signal intensity” value (ScPex13) of the same binder?
A: Its value is 1.

Q: What about the “SPOT peptide array binding signal intensity” value (ScRvs167) of the same binder?
A: The value was ≤ 0.

Q: And the “SPOT peptide array binding signal intensity” value (ScSho1)?
A: Its value is 14.

Q: And the “SPOT peptide array binding signal intensity” value (ScSla1-D1-D2)?
A: The value was ≤ 0.

Q: And the “SPOT peptide array binding signal intensity” value (ScSla1-D3)?
A: The value was 22.2.

Q: And the “SPOT peptide array binding signal intensity” value (SpAbp1-D1)?
A: Its value is 8.

Q: What about the “SPOT peptide array binding signal intensity” value (SpBbc1) of the same binder?
A: The value was 3.

Q: And the “SPOT peptide array binding signal intensity” value (SpBzz1-D1)?
A: The value was 116.
